From PubChem BioAssay (Tox21)
Unmarked numbers belong to inactive results. Records with an inconclusive call do not appear. Where a call stands in place of a potency, no number is given. Activity calls are given as the source filed them. Unless noted, the call rests on the fitted dose curve.

How the values were obtained:
[1] = Nuclear factor erythroid 2-related factor 2/antioxidant responsive element (Nrf2/ARE) small molecule agonists: qHTS cell viability counter screen in human keratinocytes (AID 1919968; active means well fitted curve in the direction sought with a large enough effect in the repeat runs; an effect the other way counts as inactive or inconclusive; further: nearly all actives have a fitted effect of over 55% in size; further: potency means the concentration at half of the fitted maximal effect)
Outline: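 After a 5 h attachment period, ARE-reporter keratinocytes were dosed with compounds in DMSO and then cultured 23 h at 37 C. Cell viability came from CellTiter-Fluor signal read after a further 1 h.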

[2] = Nuclear factor erythroid 2-related factor 2/antioxidant responsive element (Nrf2/ARE) small molecule agonists: luciferase reporter gene qHTS assay in human keratinocytes (AID 1919969); further: nearly all actives have a fitted effect of over 35% in size
[3] = target: KiSS-1 receptor (Homo sapiens) (UniProt Q969F8); assay: Human kisspeptin (KISS1R) small molecule agonists, calcium flux assay in KISS1R-HEK293 cells (AID 1920064; active means well fitted curve in the direction sought with a large enough effect in the repeat runs; an effect the other way counts as inactive or inconclusive)
Chain of KiSS-1 receptor (Homo sapiens) (Q969F8 whole entry, looked up): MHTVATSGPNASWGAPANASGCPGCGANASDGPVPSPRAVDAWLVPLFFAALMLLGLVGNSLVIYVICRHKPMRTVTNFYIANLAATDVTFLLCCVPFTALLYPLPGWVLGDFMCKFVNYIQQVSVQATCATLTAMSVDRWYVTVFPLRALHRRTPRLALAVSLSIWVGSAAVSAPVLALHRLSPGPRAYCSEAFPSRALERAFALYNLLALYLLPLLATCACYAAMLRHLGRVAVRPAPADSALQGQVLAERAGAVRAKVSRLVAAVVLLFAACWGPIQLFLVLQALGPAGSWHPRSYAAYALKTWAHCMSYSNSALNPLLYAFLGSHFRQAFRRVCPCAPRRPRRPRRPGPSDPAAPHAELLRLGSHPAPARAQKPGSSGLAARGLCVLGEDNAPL
Outline: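 Kinetic calcium assay, 1 s sampling over 3 min at Ex/Em 480/540, in HEK293 cells engineered with human KISS1R; compounds delivered in DMSO after 1 h dye loading.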

[4] = G protein-coupled receptor (GPCR) small molecule agonists, calcium flux assay: HEK293 wild type cell line counter screen (AID 1920065)
Outline: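 Calcium-sensitive dye, loaded 1 h at 37 C into cells cultured 18 h, reports compound-evoked calcium release as fluorescence (Ex/Em 480/540), measured over 3 min. Agonist mode; 15-point titrations, triplicate.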

[5] = p53 small molecule agonists, cell-based qHTS assay with rat liver microsomes: qHTS cell viability counter screen (AID 1963580); further: nearly all actives have a fitted effect of over 45% in size; further: potency means the concentration at half of the fitted maximal effect
Outline: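 Intracellular ATP, by CellTiter-Glo luminescence, defines viability. HCT-116 p53RE-bla cells, 4,000 per well, were compound-treated in the presence of rat liver microsomes and NADPH for 16 h at 37 C.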

[6] = p53 small molecule agonists, cell-based qHTS assay: qHTS cell viability counter screen (AID 1963581); further: nearly all actives have a fitted effect of over 45% in size; further: potency means the concentration at half of the fitted maximal effect
Outline: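 Following 5 h attachment, HCT-116 p53RE-bla cells took up compound for 16 h at 37 C; the reporter was read with B/G FRET substrate (2 h RT), and viability then via CellTiter-Glo ATP luminescence.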

[7] = target: 5-hydroxytryptamine receptor 2A (Homo sapiens) (UniProt P28223); assay: 5-hydroxytryptamine receptor 2A (HTR2A) small molecule agonists, cell-based qHTS assay (AID 1963587); further: nearly all actives have a fitted effect of over 30% in size; further: potency means the concentration at half of the fitted maximal effect
Chain of 5-hydroxytryptamine receptor 2A (Homo sapiens) (P28223 whole entry, looked up): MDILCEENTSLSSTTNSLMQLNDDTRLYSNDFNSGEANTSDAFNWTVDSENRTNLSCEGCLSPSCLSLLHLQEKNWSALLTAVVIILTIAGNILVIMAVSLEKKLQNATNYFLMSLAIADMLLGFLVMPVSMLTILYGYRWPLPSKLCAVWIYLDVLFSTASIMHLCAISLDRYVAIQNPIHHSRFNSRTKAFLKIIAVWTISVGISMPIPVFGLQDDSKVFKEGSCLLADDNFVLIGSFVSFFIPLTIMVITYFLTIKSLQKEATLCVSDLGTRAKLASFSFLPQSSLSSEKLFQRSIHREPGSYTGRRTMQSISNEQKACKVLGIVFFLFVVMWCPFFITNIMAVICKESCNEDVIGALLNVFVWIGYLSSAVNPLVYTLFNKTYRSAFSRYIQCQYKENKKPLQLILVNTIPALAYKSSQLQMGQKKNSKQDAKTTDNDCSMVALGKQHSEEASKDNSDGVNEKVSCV
Outline: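 Kinetic calcium-flux fluorescence (2 min, 1 sec intervals) after compound addition in agonist mode. HTR2A-CHO cells were cultured 18 h, then dye-loaded 1 h at 37 C.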

[8] = target: Muscarinic acetylcholine receptor M1 (Homo sapiens) (UniProt P11229); assay: Cholinergic receptor muscarinic 1 (CHRM1) small molecule antagonists, cell-based qHTS assay (AID 1963588); further: nearly all actives have a fitted effect of over 40% in size; further: potency means the concentration at half of the fitted maximal effect
Chain of Muscarinic acetylcholine receptor M1 (Homo sapiens) (P11229 whole entry, looked up): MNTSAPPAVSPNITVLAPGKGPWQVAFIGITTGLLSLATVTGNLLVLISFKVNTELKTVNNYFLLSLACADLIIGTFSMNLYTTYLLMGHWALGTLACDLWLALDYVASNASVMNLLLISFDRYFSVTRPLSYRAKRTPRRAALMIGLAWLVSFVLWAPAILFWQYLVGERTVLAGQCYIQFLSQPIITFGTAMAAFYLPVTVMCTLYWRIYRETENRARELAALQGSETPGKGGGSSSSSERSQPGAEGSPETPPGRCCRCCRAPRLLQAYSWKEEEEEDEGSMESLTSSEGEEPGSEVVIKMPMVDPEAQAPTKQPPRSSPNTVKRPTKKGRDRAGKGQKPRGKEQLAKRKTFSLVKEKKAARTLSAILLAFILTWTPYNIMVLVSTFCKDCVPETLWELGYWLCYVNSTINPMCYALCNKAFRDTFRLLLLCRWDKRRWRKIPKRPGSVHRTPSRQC
Outline: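 CHRM1-CHO calcium-flux assay, antagonist mode. Cells were seeded 18 h, dye-loaded 1 h at 37 C and given compound for 5 min at RT, then acetylcholine was added at 50nM. FDSS fluorescence was read 3 min; 15 concentrations, three runs.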

[9] = cAMP Responsive Elements (CRE) small molecule agonists, cell-based qHTS assay (AID 1963590)
Outline: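 A CRE-responsive beta-lactamase reporter in HEK 293T cells was used. Treatment ran 3 h at 37 C; detection used LiveBLAzer B/G FRET substrate for 2 h at room temperature.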

[10] = cAMP Responsive Elements (CRE) small molecule antagonists, cell-based qHTS assay (AID 1963591; active means well fitted inhibition curve with a large enough effect in the signal ratio in the repeat runs, not every such curve was filed as active; the % refers to the signal ratio)
Outline: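 HEK293T cells carrying a CRE-driven beta-lactamase reporter receive compound and NKH477 (0.25 uM final) for 3 h. Fluorescence from LiveBLAzer B/G FRET substrate is read after 2 h at room temperature.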

[11] = target: D(2) dopamine receptor (Homo sapiens) (UniProt P14416); assay: Dopamine D2 receptor (DRD2) small molecule agonists, cell-based qHTS assay (AID 1963594); further: nearly all actives have a fitted effect of over 35% in size
Chain of D(2) dopamine receptor (Homo sapiens) (P14416 whole entry, looked up): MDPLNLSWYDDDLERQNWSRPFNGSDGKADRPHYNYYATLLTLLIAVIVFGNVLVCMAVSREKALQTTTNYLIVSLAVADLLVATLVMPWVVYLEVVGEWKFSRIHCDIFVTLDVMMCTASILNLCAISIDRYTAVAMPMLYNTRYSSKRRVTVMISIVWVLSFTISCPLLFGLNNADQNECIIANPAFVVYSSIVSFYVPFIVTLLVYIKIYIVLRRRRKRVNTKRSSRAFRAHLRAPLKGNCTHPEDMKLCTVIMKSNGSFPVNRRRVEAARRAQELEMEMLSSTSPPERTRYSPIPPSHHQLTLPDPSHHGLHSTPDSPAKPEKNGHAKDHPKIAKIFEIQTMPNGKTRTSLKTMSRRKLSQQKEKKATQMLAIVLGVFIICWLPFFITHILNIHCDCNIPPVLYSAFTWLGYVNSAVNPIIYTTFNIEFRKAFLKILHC
Outline: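 cAMP accumulation in DRD2-HEK293 cells measured by HTRF after 1 h detection; compounds added 10 min before NKH477 (200nM […]) forskolin-analogue stimulation, 30 min at room temperature, with Ro20-1724 present at 0.1 mM final.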

[12] = target: D(2) dopamine receptor (Homo sapiens) (UniProt P14416); assay: Dopamine D2 receptor (DRD2) small molecule antagonists, cell-based qHTS assay (AID 1963595; active means well fitted inhibition curve with a large enough effect in the signal ratio in the repeat runs, with a control signal flat; the % refers to the signal ratio)
Outline: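 In this cell-based antagonist screen, compounds act for 10 min at room temperature before a 30 min challenge with 12 nM quinpirole and 200 nM NKH477. cAMP is quantified by HTRF competition in DRD2-HEK293 cells containing 0.1 mM Ro20-1724.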

[13] = p53 small molecule agonists, cell-based qHTS assay with human liver microsomes (AID 1963577)
Outline: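 Fluorescence of the beta-lactamase reporter in p53RE-bla cells, detected with LiveBLAzer substrate (2 h, room temperature, dark), served as the read-out after 16 h compound exposure at 37 C with human liver microsomes and NADPH, each 0.5 mg/mL final.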

[14] = p53 small molecule agonists, cell-based qHTS assay with human liver microsomes: qHTS cell viability counter screen (AID 1963579); further: nearly all actives have a fitted effect of over 45% in size; further: potency means the concentration at half of the fitted maximal effect
Outline: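 Cytotoxicity counter screen: p53RE-bla, 4,000 cells/well; 5 h settle, 37 C/5% CO2; cpd + HLM 0.5 mg/mL + NADPH 0.5 mg/mL (final); 16 h, 37 C; CellTiter-Glo, 30 min RT, luminescence.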

[15] = p53 small molecule agonists, cell-based qHTS assay (AID 1963582; active means well fitted activation curve with a large enough effect in the signal ratio in the repeat runs, not every such curve was filed as active; the % refers to the signal ratio)
Outline: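 In this cell-based concentration-response screen, a p53 response element drives beta-lactamase; cells received DMSO-borne compounds after 5 h culture and were incubated a further 16 h before FRET substrate development.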

[16] = target: 5-hydroxytryptamine receptor 2A (Homo sapiens) (UniProt P28223); assay: 5-hydroxytryptamine receptor 2A (HTR2A) small molecule antagonists, cell-based qHTS assay (AID 1963586); further: nearly all actives have a fitted effect of over 45% in size
Outline: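 Antagonist-mode intracellular calcium assay: DOI (4 nM) added after 5 min compound pre-incubation at room temperature to dye-loaded HTR2A-CHO cells. Fluorescence followed for 3 min, sampled every second.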

[17] = target: Muscarinic acetylcholine receptor M1 (Homo sapiens) (UniProt P11229); assay: Cholinergic receptor muscarinic 1 (CHRM1) small molecule agonists, cell-based qHTS assay (AID 1963589); further: nearly all actives have a fitted effect of over 35% in size
Outline: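 Measures agonist-induced intracellular calcium rise. Stable human CHRM1 CHO line, 1 h dye load at 37 C, compounds from DMSO, kinetic fluorescence read.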

[18] = target: Beta-2 adrenergic receptor (Homo sapiens) (UniProt P07550); assay: Adrenergic beta2 receptor (ADRB2) small molecule antagonists, cell-based qHTS assay (AID 1963592); further: series mostly up to about 92 µM; nearly all actives have a fitted effect of over 50% in size
Chain of Beta-2 adrenergic receptor (Homo sapiens) (P07550 whole entry, looked up): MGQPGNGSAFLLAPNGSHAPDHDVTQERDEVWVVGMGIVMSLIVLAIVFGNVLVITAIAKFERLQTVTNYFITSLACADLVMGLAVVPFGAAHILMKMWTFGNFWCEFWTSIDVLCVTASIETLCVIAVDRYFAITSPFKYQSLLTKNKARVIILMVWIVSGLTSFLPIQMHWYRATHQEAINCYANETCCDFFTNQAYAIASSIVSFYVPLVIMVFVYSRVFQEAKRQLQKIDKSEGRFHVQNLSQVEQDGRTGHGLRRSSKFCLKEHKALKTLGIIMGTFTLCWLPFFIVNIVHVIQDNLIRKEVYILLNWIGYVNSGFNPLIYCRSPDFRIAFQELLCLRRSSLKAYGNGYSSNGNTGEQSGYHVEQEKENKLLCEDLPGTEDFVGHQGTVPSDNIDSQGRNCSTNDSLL
Outline: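 Cells (CHO, stable ADRB2 overexpression) incubated 18-20hr at 37C; compounds added from DMSO; agonist mix (1nM isoproterenol, 100uM IBMX, 25uM Ro-20-1724) added; 0.5hr RT; d2-cAMP and anti-cAMP-cryptate added; 1hr RT; 665/615 nm read.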

[19] = target: Beta-2 adrenergic receptor (Homo sapiens) (UniProt P07550); assay: Adrenergic beta2 receptor (ADRB2) small molecule agonists, cell-based qHTS assay (AID 1963593);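 further: CHO cells stably overexpressing human ADRB2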
Outline: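 CHO cells stably over-expressing ADRB2 were plated overnight at 37C, then dosed with compounds plus a stimulation mix containing 100uM IBMX and 25uM Ro-20-1724 for 0.5hr at room temperature. cAMP was measured by HTRF competition, 1hr.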

[20] = p53 small molecule agonists, cell-based qHTS assay with rat liver microsomes (AID 1963578)
Outline: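 Cells carrying a p53 response element–beta-lactamase reporter were plated and rested 5 h, then dosed with compound in DMSO plus rat liver microsomes and NADPH, each at 0.5 mg/mL final. After 16 h at 37 C, LiveBLAzer substrate was added for 2 h.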

Compound	Potency [1]	Potency [2]	Potency [3]	Potency [4]	Potency [5]	Potency [6]	Potency [7]	Potency [8]	Potency [9]	Potency [10]	Potency [11]	Potency [12]	Potency [13]	Potency [14]	Potency [15]	Potency [16]	Potency [17]	Potency [18]	Potency [19]	Potency [20]
COC(=O)C1=C(C)NC(C)=C(C(=O)OC(C)C)C1c1cccc2nonc12 (centres undefined)	inactive	inactive	inactive	inactive	inactive	inactive	inactive	inactive	inactive	inactive	inactive	inactive								
O=C(/C=C/c1ccc(O)c(O)c1)O[C@@H]1C[C@@](OC(=O)/C=C/c2ccc(O)c(O)c2)(C(=O)O)C[C@@H](O)[C@@H]1O	inactive	inactive	inactive		inactive	inactive	inactive	inactive	inactive	inactive		inactive	inactive	inactive	inactive	inactive	inactive	inactive	inactive	
CC/C(=C(\c1ccc(O)cc1)c1ccc(OCCN(C)C)cc1)c1ccccc1	30.7 µM (active)	inactive	inactive	inactive		20.5 µM (active)		inactive			inactive			20.5 µM (active)		inactive				
N[C@@H](CCC(=O)O)C(=O)O	inactive	inactive		inactive		inactive	inactive	inactive	inactive	inactive		inactive		inactive		inactive	inactive	inactive	inactive	
CC(C)N(c1ccccc1)C(C)C	inactive	inactive	inactive	inactive	inactive		inactive	inactive	inactive	inactive	inactive	inactive		inactive		inactive	inactive	inactive		
CCCCOCCOC(=O)COc1nc(Cl)c(Cl)cc1Cl	inactive	inactive		inactive	inactive				inactive	inactive			inactive	inactive	inactive			inactive		inactive
CCN=C1C=CC(=C(c2ccc(N(CC)CC)cc2)c2ccc(N(CC)CC)cc2)c2ccccc21	19.2 µM (active)	inactive	inactive		40.5 µM (active)	36.1 µM (active)	inactive	inactive						22.8 µM (active)		inactive	inactive			inactive
CCN(CC)CCNC(C(=O)OCCC(C)C)c1ccccc1 (centres undefined)	inactive	inactive		inactive	inactive	inactive	inactive	0.516 µM (active)	inactive	inactive	inactive	inactive		inactive		inactive	inactive	inactive		
CC1=C(CC(=O)O)c2cc(F)ccc2/C1=C\c1ccc(S(C)(=O)=O)cc1	inactive	inactive	inactive	inactive	inactive	inactive					inactive			inactive				inactive		
Cc1nc(N)nc(N)c1-c1ccc(Cl)c(Cl)c1	inactive	inactive	inactive		inactive		inactive		inactive	inactive	inactive	inactive	inactive	inactive		inactive	inactive	inactive		inactive
O=C1NC(=O)c2cc([N+](=O)[O-])ccc21	inactive	inactive		inactive	inactive	inactive		inactive	inactive	inactive	inactive		inactive	inactive		inactive	inactive	inactive		inactive
O=C(O)CC(=O)C(=O)O	inactive	inactive	inactive	inactive		inactive			inactive	inactive		inactive				inactive	inactive	inactive		
CCCCN(CCCC)CCC(O)c1cc2c(Cl)cc(Cl)cc2c2cc(C(F)(F)F)ccc12 (centres undefined)	21.1 µM (active)	inactive	inactive	inactive		inactive	inactive	inactive	inactive		inactive	inactive		inactive		inactive	inactive	inactive	inactive	
Cc1cc(C)c(/C=C2\C(=O)Nc3ccccc32)[nH]1	inactive	inactive		inactive	inactive	inactive	21.3 µM (active)	inactive			inactive	inactive	inactive	inactive	inactive	inactive	inactive			inactive
